“And” between values parts separate entries of the source, which are not always exact repeats. Equal values may be shown once. Inconclusive results are not listed. Where a call stands in place of a potency, no number is given. The source made the active and inactive calls. Unless noted, calls follow the shape of the dose curve; as a rule, active = well fitted curve in the direction sought with a large enough effect; inconclusive = small, poorly fitted or top-dose-only effect, or another doubt; inactive = no such curve, though single readings can be large; an effect the other way counts as inactive or inconclusive.
Experiments:
[1] = qHTS assay to identify small molecule inhibitors of chordoma cells - UCH-1 (AID 1259355); details: UCH-1 chordoma viability, CellTiter-Glo, 48 h, combination, with auranofin plus four topoisomerase inhibitors; series mostly up to 46.1 µM; also: nearly all actives have a fitted effect of over 55% in size; also: potency is read from the fitted curve at half-maximal effect
Summary of the method: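 800 cells/well, overnight attach; compounds pinned at 15 concs, then auranofin/camptothecin/doxorubicin/rubitecan/topotecan combo added; 48hr 37 C, 5% CO2; CellTiter-Glo, 30min RT, luminescence.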

[2] = qHTS assay to identify small molecule inhibitors of chordoma cells - UCH-2 (AID 1259356); details: UCH-2 chordoma viability, CellTiter-Glo ATP luminescence, 48 h; series mostly up to 46.1 µM
[3] = P-glycoprotein substrates identified in KB-8-5-11 adenocarcinoma cell line, qHTS therapeutic library screen (AID 1346987); details: KB-8-5-11 (P-gp overexpressing) viability, CellTiter-Glo, 72 h; series mostly up to 44.5 µM; also: nearly all actives have a fitted effect of over 65% in size; also: potency is read from the fitted curve at half-maximal effect
Summary of the method: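 Human cervical adenocarcinoma KB-8-5-11 cells, selected in colchicine to over-express P-gp and assayed without it, were exposed for 72 h to titrated compounds. An ATP-based luminescent viability signal gave AC50.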

[4] = Natriuretic polypeptide receptor (hNpr1) antagonism - Pilot counterscreen GloSensor control cell line (AID 1347045; calls by dose curve); details: HEK293 cGMP GloSensor cells, SNP-stimulated luminescence, 20 min; series mostly up to 38.3 µM
Summary of the method: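 The SNP-driven cGMP luminescence signal (50 uM, 20 min, room temperature) was measured in GloSensor HEK293 control cells. Compounds were tested as a LOPAC titration series and preincubated for 30-50 min.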

[5] = molecular target: Atrial natriuretic peptide receptor 1 (Homo sapiens) (UniProt P16066); assay: Natriuretic polypeptide receptor (hNpr1) antagonism - Pilot screen (AID 1347049; calls by dose curve;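 also: HEK293 cells with hNpr1 and GloSensor cGMP luciferase stimulated by 0.1 nM hNppA; agonist-evoked cGMP luminescence read 20 min after hNppA addition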); details: hNpr1 cells, antagonist mode cGMP read-out; series mostly up to 57.5 µM
Chain of Atrial natriuretic peptide receptor 1 (Homo sapiens) (P16066 whole entry, looked up): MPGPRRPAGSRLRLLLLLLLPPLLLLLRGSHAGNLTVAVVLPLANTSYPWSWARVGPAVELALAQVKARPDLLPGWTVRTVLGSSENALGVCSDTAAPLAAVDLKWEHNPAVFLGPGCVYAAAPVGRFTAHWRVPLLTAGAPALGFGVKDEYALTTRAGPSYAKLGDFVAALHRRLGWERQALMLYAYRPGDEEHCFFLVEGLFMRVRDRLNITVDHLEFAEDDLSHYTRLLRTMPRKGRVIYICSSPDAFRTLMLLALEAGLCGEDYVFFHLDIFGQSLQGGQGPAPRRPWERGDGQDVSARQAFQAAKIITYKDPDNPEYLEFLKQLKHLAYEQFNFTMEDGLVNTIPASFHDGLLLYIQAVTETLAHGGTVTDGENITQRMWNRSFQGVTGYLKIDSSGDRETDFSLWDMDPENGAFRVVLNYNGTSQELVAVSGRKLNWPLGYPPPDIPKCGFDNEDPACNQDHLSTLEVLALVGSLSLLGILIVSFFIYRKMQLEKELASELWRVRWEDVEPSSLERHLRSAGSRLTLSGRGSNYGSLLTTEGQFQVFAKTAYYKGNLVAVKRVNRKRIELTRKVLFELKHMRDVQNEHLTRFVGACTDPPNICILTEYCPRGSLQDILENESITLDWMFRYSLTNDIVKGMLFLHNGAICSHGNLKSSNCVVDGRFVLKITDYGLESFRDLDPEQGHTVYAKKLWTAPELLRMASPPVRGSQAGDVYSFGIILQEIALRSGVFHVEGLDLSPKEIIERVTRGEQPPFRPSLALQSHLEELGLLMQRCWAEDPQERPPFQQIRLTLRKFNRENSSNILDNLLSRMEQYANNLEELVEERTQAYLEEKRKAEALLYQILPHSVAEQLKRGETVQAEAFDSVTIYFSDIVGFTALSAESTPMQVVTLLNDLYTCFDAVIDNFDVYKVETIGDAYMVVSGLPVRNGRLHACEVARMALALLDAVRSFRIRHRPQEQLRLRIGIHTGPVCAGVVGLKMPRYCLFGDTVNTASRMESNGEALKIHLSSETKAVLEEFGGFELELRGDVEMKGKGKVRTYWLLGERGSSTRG
Summary of the method: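 Receptor antagonism read as cGMP-dependent luminescence in hNpr1/pGS-40F HEK293 cells: pre-read after 30 min compound exposure, post-read 20 min after hNppA agonist at 0.1 nM final, all at room temperature, protected from light; A-71915 titration as control.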

[6] = molecular target: Atrial natriuretic peptide receptor 2 (Homo sapiens) (UniProt P20594); assay: Natriuretic polypeptide receptor (hNpr2) antagonism - Pilot subtype selectivity assay (AID 1347050; calls by dose curve); details: NPR2-expressing cells, cGMP antagonist-mode read-out; series mostly up to 38.3 µM
Chain of Atrial natriuretic peptide receptor 2 (Homo sapiens) (P20594 whole entry, looked up): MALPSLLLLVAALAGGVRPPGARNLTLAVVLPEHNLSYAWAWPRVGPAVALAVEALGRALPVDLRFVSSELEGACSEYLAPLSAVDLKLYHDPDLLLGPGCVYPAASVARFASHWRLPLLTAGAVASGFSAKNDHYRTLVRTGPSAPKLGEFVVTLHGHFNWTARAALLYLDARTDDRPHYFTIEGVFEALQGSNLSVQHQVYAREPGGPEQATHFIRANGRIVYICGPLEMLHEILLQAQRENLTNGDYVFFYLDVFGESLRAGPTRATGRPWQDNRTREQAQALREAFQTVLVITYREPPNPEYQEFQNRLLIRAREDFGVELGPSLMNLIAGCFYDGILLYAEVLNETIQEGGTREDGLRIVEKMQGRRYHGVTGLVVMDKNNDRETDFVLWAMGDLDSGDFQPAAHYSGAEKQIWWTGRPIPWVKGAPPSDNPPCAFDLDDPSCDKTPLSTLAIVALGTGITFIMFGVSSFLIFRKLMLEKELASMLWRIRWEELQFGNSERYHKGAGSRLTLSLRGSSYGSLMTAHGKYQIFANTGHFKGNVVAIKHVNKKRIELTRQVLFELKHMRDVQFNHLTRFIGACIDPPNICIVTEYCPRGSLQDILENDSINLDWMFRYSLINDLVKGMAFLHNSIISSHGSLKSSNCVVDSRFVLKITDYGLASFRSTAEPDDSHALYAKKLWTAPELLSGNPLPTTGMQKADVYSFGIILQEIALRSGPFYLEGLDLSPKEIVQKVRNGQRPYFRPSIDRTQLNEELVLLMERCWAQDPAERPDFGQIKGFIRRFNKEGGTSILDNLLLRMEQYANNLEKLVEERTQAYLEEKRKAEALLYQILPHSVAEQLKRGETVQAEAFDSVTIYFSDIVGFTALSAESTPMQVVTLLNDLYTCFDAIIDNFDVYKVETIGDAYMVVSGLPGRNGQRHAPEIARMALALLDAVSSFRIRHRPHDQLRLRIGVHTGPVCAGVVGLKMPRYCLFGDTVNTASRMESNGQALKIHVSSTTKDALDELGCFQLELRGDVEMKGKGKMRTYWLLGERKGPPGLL
Summary of the method: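 Antagonist mode: compounds (LOPAC1280, seven 1:5 dilutions) added 30 min before 1 nM hNppC stimulation of hNpr2-HEK293 cGMP-sensor cells; luminescence read before and 20 min after agonist at ambient temperature.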

[7] = P-glycoprotein substrates identified in KB-3-1 adenocarcinoma cell line, qHTS therapeutic library screen (AID 1346986); details: KB-3-1 parental cells viability, CellTiter-Glo, 72 h; series mostly up to 44.5 µM; also: nearly all actives have a fitted effect of over 60% in size
Summary of the method: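 Dose-response cytotoxicity, KB-3-1 vs P-gp-high KB-8-5-11, no colchicine in assay medium. Read: CellTiter-Glo at 72 h.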

SMILES | Potency [1] | outcome [2] | Potency [3] | Potency [4] | outcome [5] | outcome [6] | Potency [7]
COc1ccccc1N1CCN(CCCNc2cc(=O)n(C)c(=O)n2C)CC1 | inactive | inactive | inactive | inactive | inactive | inactive | 
CC[C@]1(O)C[C@@H]2CN(CCc3c([nH]c4ccccc34)[C@@](C(=O)OC)(c3cc4c(cc3OC)N(C)[C@H]3[C@@](O)(C(=O)OC)[C@H](OC(C)=O)[C@]5(CC)C=CCN6CC[C@]43[C@@H]65)C2)C1 | 5.62 µM (active) | inactive | 5.8 µM (active) and 5.17 µM (active) and 1.16 µM (active) |  |  |  | 
Clc1ccc(Cn2c(CN3CCCC3)nc3ccccc32)cc1 | inactive | inactive |  | inactive | inactive |  | 
CCN(CC)C(=O)c1ccc(O)c(OC)c1 | inactive | inactive | inactive | inactive | inactive | inactive | 
CC(C(=O)O)c1ccc(-c2ccccc2)c(F)c1 (stereo not drawn) |  | inactive | inactive |  |  |  | 
O=C1NCC2(CCN(CCc3ccccc3)CC2)O1 | inactive | inactive | inactive | inactive | inactive | inactive | 
NCCS | inactive | inactive | inactive | inactive | inactive | inactive | 
Cc1cccc(C)c1OCC(C)N (stereo not drawn) | inactive | inactive | inactive |  | inactive | inactive | 
CC(=O)CCCCn1c(=O)c2c(ncn2C)n(C)c1=O | inactive | inactive | inactive |  | inactive | inactive | inactive
O=C(O)Cc1cccc2ccccc12 | inactive | inactive | inactive |  |  |  | 
CC(=O)c1ccc(S(=O)(=O)NC(=O)NC2CCCCC2)cc1 | inactive | inactive | inactive | inactive | inactive | inactive | 

Source: PubChem BioAssay (NCATS)
